NALP3 yeast inh = blocks the NALP3 inflammasome reconstituted in yeast; inhibition, % at 10 µM; actives 0.39% (n = 330,000); Yeast reconstituted NLRP3/ASC/caspase-1, beta-gal luminescence, 24 h;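 active = inhibition of 50% or more; inactive = inhibition below 50%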;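 also: plate controls were induced DMSO wells for no effect and uninduced yeast grown without galactose for full effect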
tim23-1 inh = growth inhibitors of tim23-1 mutant yeast. S. cerevisiae tim23-1 growth, BacTiter-Glo luminescence, 24 h. inhibition, % at 20 µM. actives 1.3% (n = 330,000);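 active = growth inhibition of the mutant yeast at or above 50%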;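 also: temperature-sensitive mutant grown at 25 °C; plate controls were DMSO-treated mutant yeast for no effect and medium wells lacking yeast for full effect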
tim10-1 inh = tim10-1 yeast growth inhibition. inhibition, % at 20 µM. actives 2.2% (n = 330,000). S. cerevisiae tim10-1 ts strain growth, BacTiter-Glo, 24 h;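 active = inhibition of at least 40%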;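 also: mutant grown at 25 °C; 0% = DMSO wells with yeast and 100% = wells holding no yeast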
PfHsp90 yeast 2 = growth inhibition of yeast expressing Plasmodium Hsp90. S. cerevisiae expressing PfHsp90, BacTiter-Glo ATP, 48 h; yeast lacking PDR1 and PDR3 efflux regulators. inhibition, % at 9.4 µM. actives 0.32% (n = 310,000). AID 504621;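 active = every replicate shows inhibition above about 80%, whatever the replicate mean, limit read from the data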;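 also: 0% = DMSO neutral controls and 100% = 20 µM radicicol positive controls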
TIM10 inh = inhibits growth of TIM10 yeast strain; S. cerevisiae TIM10 strain growth, BacTiter-Glo luminescence, 24 h; inhibition, % at 10 µM; actives 1.4% (n = 330,000); AID 463195;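 active = inhibition of 40% or more at the single tested concentration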;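 also: wild-type TIM10 isogenic control strain grown at permissive 25 °C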
tim10-1 conf = confirmation of tim10-1 mutant yeast growth inhibitors. S. cerevisiae tim10-1 ts strain growth, BacTiter-Glo, 24 h. AID 463213. shares compounds with tim10-1 inh. inhibition, % at 20 µM. actives 56% (n = 7,400);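 active = inhibition of yeast growth at or above a set limit in either of two repeat tests at 20 µM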;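 also: tim10-1 mutant grown at permissive 25 °C to find synthetic lethal compounds; 0% = DMSO yeast wells and 100% = medium wells without yeast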
TIM10 conf = confirmation of TIM10 yeast growth inhibitors; shares compounds with TIM10 inh; S. cerevisiae tim10 strain growth, BacTiter-Glo luminescence, 24 h; inhibition, % at 10 µM; actives 63% (n = 4,600);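 active = inhibition of yeast growth at or above a set limit in either of two replicates at 10 µM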;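 also: this counterscreen used the strain with wild-type TIM10; 0% = yeast with DMSO and 100% = medium wells lacking yeast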
The depositor's hits bear a star. This is a sample that favours compounds with a hit; in the whole collection about 3.7% have one here.

What do the screens show for `CCCn1[nH]cc(SC)c(=O)c1=O`?
NALP3 yeast inh: -1; tim23-1 inh: 20; tim10-1 inh: -10; PfHsp90 yeast 2: -6; TIM10 inh: -8

How did O=C(OC1CCCCC1=O)c1cccc(S(=O)(=O)N2CCOCC2)c1 (stereo unspecified) do in these assays?
NALP3 yeast inh: 19; tim23-1 inh: 5; tim10-1 inh: -9; PfHsp90 yeast 2: -6; TIM10 inh: 9

How did NC(=O)/C=C/C(=O)Nc1ccc(Cl)cc1 do in these assays?
NALP3 yeast inh: 14; tim23-1 inh: 34; tim10-1 inh: 61*; PfHsp90 yeast 2: 24; TIM10 inh: 55*; tim10-1 conf: 61*; TIM10 conf: 56*

How did O=c1c(-c2nnc(SCc3ccc(Cl)cc3)o2)cccn1Cc1ccccc1 do in these assays?
NALP3 yeast inh: 16; tim23-1 inh: 38; tim10-1 inh: 46*; TIM10 inh: 14; tim10-1 conf: 19

What do the screens show for `CCCN(CCC)C(=S)NC(=O)c1ccc(-c2ccccc2)cc1`?
NALP3 yeast inh: 38; tim23-1 inh: 32; tim10-1 inh: 42*; PfHsp90 yeast 2: -25; TIM10 inh: 44*; tim10-1 conf: 16; TIM10 conf: 42*

How did O=C(Nc1nc2c(F)cc(F)cc2s1)C1CC(=O)N(Cc2ccco2)C1 (stereo unspecified) do in these assays?
NALP3 yeast inh: 1; tim23-1 inh: -2; tim10-1 inh: -3; PfHsp90 yeast 2: -33; TIM10 inh: 0

How did CCC(=O)Nc1ccc(N2CCCCC2)c(C(=O)Nc2ccccc2C)c1 do in these assays?
NALP3 yeast inh: 13; tim23-1 inh: 36; tim10-1 inh: 41*; PfHsp90 yeast 2: 6; TIM10 inh: 40*; tim10-1 conf: 22; TIM10 conf: 38*

How did Cc1nc([N+](=O)[O-])c(Br)n1CC(=O)c1ccc2ccccc2c1 do in these assays?
NALP3 yeast inh: 24; tim23-1 inh: 35; tim10-1 inh: 59*; TIM10 inh: 54*; tim10-1 conf: 67*; TIM10 conf: 55*

Results for COC(=O)N/N=C/c1cn(Cc2ccc(F)cc2)c2ccccc12 ?
NALP3 yeast inh: 15; tim23-1 inh: 20; tim10-1 inh: 14; PfHsp90 yeast 2: -20; TIM10 inh: 12

How did C=CCn1c(=O)/c(=C/c2ccc(O)cc2)s/c1=C(/C#N)c1nnc2n1CCCCC2 do in these assays?
NALP3 yeast inh: 23; tim23-1 inh: 24; tim10-1 inh: 8; PfHsp90 yeast 2: -9; TIM10 inh: 12

Results for Cc1ccc(CNC(=O)C2CCN(S(=O)(=O)N3CCCCC3)CC2)cc1 ?
NALP3 yeast inh: 25; tim23-1 inh: 16; tim10-1 inh: 11; PfHsp90 yeast 2: -3; TIM10 inh: 12

What do the screens show for `Nc1nc(Cl)cc(N2CCC(c3cc(-c4ccc(Cl)cc4)n[nH]3)CC2)n1`?
NALP3 yeast inh: 8; tim23-1 inh: 48; tim10-1 inh: 84*; PfHsp90 yeast 2: -32; TIM10 inh: 35; tim10-1 conf: 73*

What do the screens show for `COc1ccc(NC(=O)c2ccccc2OCc2c(C)noc2C)cc1OC`?
NALP3 yeast inh: 11; tim23-1 inh: 15; tim10-1 inh: 16; PfHsp90 yeast 2: -3; TIM10 inh: 13

Results for CCC(C)N(CC(=O)Nc1cccc(C)c1C)C(=O)CCl (stereo unspecified) ?
NALP3 yeast inh: 13; tim23-1 inh: 45; tim10-1 inh: 53*; PfHsp90 yeast 2: -9; TIM10 inh: 54*; tim10-1 conf: 47*; TIM10 conf: 46*

What do the screens show for `O=C(NC(=S)Nc1ccccc1N1CCCCC1)c1cccs1`?
NALP3 yeast inh: -34; tim23-1 inh: 41; tim10-1 inh: 43*; PfHsp90 yeast 2: -47; TIM10 inh: 52*; tim10-1 conf: 34*; TIM10 conf: 61*

How did NNc1nc2sc3c(c2c(=O)n1-c1ccccc1)CCCC3 do in these assays?
NALP3 yeast inh: 15; tim23-1 inh: -13; tim10-1 inh: 49*; PfHsp90 yeast 2: -2; TIM10 inh: 57*; tim10-1 conf: 39*; TIM10 conf: 67*
